This note sets out measurements from publication PMC6212790, “How bacterial xenogeneic silencer rok distinguishes foreign from self DNA in its resident genome”.

In all, about 33,000 sequences were measured (“e-score”: median about -0.037, highest 2% from about 0.34 on). This excerpt belongs to a sample that is enriched for the highest values.

This assay has as its target T1, GST-Rok (full length) (Bacillus subtilis subsp. subtilis str. …, UniProt O34857 1-191).
T1 sequence: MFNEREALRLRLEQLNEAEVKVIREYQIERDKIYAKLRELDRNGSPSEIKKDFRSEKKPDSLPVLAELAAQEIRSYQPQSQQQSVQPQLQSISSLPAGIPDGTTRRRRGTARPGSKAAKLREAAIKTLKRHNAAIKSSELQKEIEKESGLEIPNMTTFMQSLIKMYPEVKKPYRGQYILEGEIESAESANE
As to the kind of experiment: protein binding microarray; Rok is a gene silencer of Bacillus subtilis; high values mean tight binding. Particulars: protein: recombinant; tags: GST (pTH5325, pDEST15-Magic modified); dsDNA, one strand shown. In short, it runs like this: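 Each has a 25-mer constant primer and a 35-mer variable part from a de Bruijn sequence of order 10, covering every non-palindromic 8-mer at least 32 times (palindromic 16). Preference for each 8-mer is given as a rank-based, unitless enrichment score (E-score). Its range runs from 0.5 (most favored) to −0.5 (most disfavored).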
On to CTAGTAAA, for which the binding signal was 0.328 E-score. The result for AGTTCCAT reads 0.0525 E-score; that for AAATATGT, 0.338 E-score; that for ATAGATTC, 0.374 E-score. The result for GTTATATA reads 0.296 E-score; that for CAAAACTG, -0.0906 E-score; that for AAATATTC, 0.251 E-score. In the case of ACGGGTTC, the binding signal is -0.114 E-score.

With GAACTGAA, the binding signal is -0.118 E-score.

As for CATATTAC, the binding signal turned out to be 0.289 E-score. For ATACATAT the value was 0.399 E-score. As to CAATAGTA, the binding signal is 0.341 E-score. The result for ACTAGACA reads 0.054 E-score. The result for CCGGCGAA reads -0.00971 E-score; that for CACAAGTA, 0.183 E-score; that for ATAAAGAA, -0.0956 E-score. The result for AAATCTAC reads 0.398 E-score; that for GTGTAGTA, 0.379 E-score. For the sequence ACATGTAC, the binding signal is 0.358 E-score. For AGTTATTC the value was 0.069 E-score; for TCTAGAAA, 0.222 E-score. Regarding GATCTATA, the binding signal came out at 0.307 E-score. For the sequence CTTCGAAA, the binding signal was -0.139 E-score. The result for TAAAACAA reads 0.203 E-score; that for ACGATATA, 0.298 E-score.

With AAATTCTA, the binding signal was found to be 0.402 E-score.

For AATTGACT, the binding signal was determined as 0.16 E-score. The result for GGGCAGCA reads -0.184 E-score. For AGATATCA the value was 0.127 E-score; for CAAGAAAA, -0.0182 E-score; for CTAAATAG, 0.172 E-score.

ACTATAGA: the binding signal was 0.174 E-score. The result for ATATACAG reads 0.282 E-score; that for ATAGGTGA, 0.0572 E-score. The result for GGGTAGAA reads 0.359 E-score. For GCTGTAGA the value was 0.0153 E-score; for AGCCATAT, 0.162 E-score; for TTAGCTAA, 0.129 E-score. As for CACTAAAA, the binding signal came out at 0.293 E-score.

For the sequence TACTACCA, the binding signal is 0.386 E-score.

GTAATTGA: the binding signal is 0.246 E-score. For the sequence GTATAACA, the binding signal turned out to be 0.208 E-score.

Consider CATTAATC, for which the binding signal is 0.219 E-score. In the case of ATAACAAT, the binding signal came out at 0.266 E-score. For TAAATTCA the value was 0.217 E-score; for AAATCCAT, 0.193 E-score; for AGAAAGTC, 0.121 E-score. CGCATTCC: the binding signal is -0.192 E-score. For GATATACA the value was 0.25 E-score; for AGGGTGAA, -0.17 E-score. For AAATATCT, the binding signal was found to be 0.355 E-score.

With CGAGTAAC, the binding signal is 0.156 E-score. The result for AGTGGTAC reads 0.191 E-score; that for GTCAACAA, 0.0786 E-score. For CAGTAGTC the value was -0.166 E-score; for AAATATAT, 0.429 E-score; for CAAATATA, 0.345 E-score. As for ATAAATTG, the binding signal came out at 0.336 E-score. For AGTTACTG the value was 0.207 E-score; for CATGTAGA, 0.374 E-score; for CCAAGTGG, -0.0692 E-score. As to ATACGATA, the binding signal turned out to be 0.366 E-score.

In the case of ATATGTTC, the binding signal stood at 0.184 E-score. Turning to AATCTTCG, the binding signal worked out at 0.0665 E-score. As for ATAACTTA, the binding signal worked out at 0.265 E-score.

For the sequence TATAATAA, the binding signal was 0.33 E-score.

On to GGATTCAC, for which the binding signal came to -0.0831 E-score. On to ACATATAG, for which the binding signal amounted to 0.193 E-score. CGCCTATA: the binding signal was found to be 0.00134 E-score. The result for GCAGAAAC reads -0.0153 E-score; that for CCGATTTC, -0.187 E-score; that for TAGTACTA, 0.44 E-score.

Turning to AAGTGGTC, the binding signal is -0.0764 E-score.

Turning to AGTACTGC, the binding signal is 0.114 E-score. For AGATAGAA the value was 0.26 E-score; for ATGAATCC, 0.0418 E-score. On to ATAACATG, for which the binding signal is 0.152 E-score. For the sequence CAAACTAG, the binding signal came to 0.329 E-score. On to CTCTCACA, for which the binding signal was -0.156 E-score. For AGCCGTGC the value was -0.157 E-score. TATACAGA: the binding signal was 0.342 E-score. For CGTTACAA the value was 0.151 E-score; for ATACAAAT, 0.32 E-score.

Regarding AGAGCACA, the binding signal came to -0.114 E-score. Take CCACTGAA: the binding signal worked out at -0.106 E-score. AGTTACCC: the binding signal stood at 0.179 E-score.

Turning to GAACACCA, the binding signal was -0.0539 E-score. AATTGGTC: the binding signal is 0.0556 E-score.

For CACTAAGC, the binding signal stood at -0.0899 E-score.

As for GAAACTAC, the binding signal was determined as 0.469 E-score. The result for CTGCGAGA reads -0.11 E-score; that for AACCTACG, 9.3e-05 E-score; that for ACATGTAG, 0.338 E-score. For GTGATTTA the value was 0.06 E-score; for CTTTCTAC, 0.444 E-score. Turning to GACTACTC, the binding signal came to 0.132 E-score. For AAACATAG the value was 0.247 E-score. For the sequence CACAAAGC, the binding signal was 0.0266 E-score. With AGTACGTA, the binding signal was found to be 0.332 E-score. On to ATCGAAAC, for which the binding signal is 0.0448 E-score. The result for AACATATA reads 0.257 E-score. With AGGTAGTC, the binding signal was 0.0956 E-score. For AAGCCGAA the value was 0.00167 E-score; for TAAATTTA, 0.361 E-score; for CCCGTTCA, -0.154 E-score.

ACGTATAA: the binding signal stood at 0.244 E-score. Turning to GAGAAATA, the binding signal amounted to 0.305 E-score.

As for AAAATATC, the binding signal worked out at 0.275 E-score. As for CATGTAGC, the binding signal is 0.384 E-score. For GTGGCCAC the value was -0.123 E-score; for ACTCCTAT, 0.122 E-score. For CCAAAATA the value was 0.164 E-score; for AGTAACTA, 0.421 E-score; for CATTACCA, 0.14 E-score.

For ACGAACCA, the binding signal is 0.000876 E-score. The result for CTAGAGAA reads 0.193 E-score; that for AACTAATA, 0.357 E-score.

As for ATACTATG, the binding signal was 0.271 E-score. The result for ATCGATAC reads 0.213 E-score. The result for GTATAAGA reads 0.199 E-score; that for AAACTAGG, 0.252 E-score; that for AATAATAG, 0.388 E-score. For AATAGATT the value was 0.388 E-score; for GAACCCAA, -0.176 E-score; for ACTAACTA, 0.348 E-score.

ATATTTAA: the binding signal came out at 0.387 E-score. Consider AGTAATAG, for which the binding signal was determined as 0.365 E-score. With TCCTACCA, the binding signal turned out to be 0.175 E-score.

Take CTAAATTA: the binding signal amounted to 0.252 E-score. For TAGTATAA the value was 0.404 E-score; for ATCTAATA, 0.313 E-score. With AAGTCGCC, the binding signal was -0.0852 E-score. For GTGCCAAA the value was -0.127 E-score; for CAACTGAA, -0.0305 E-score. Regarding CCTTAATC, the binding signal was -0.174 E-score. As to ACGCAGTA, the binding signal is 0.125 E-score. For CATATACA the value was 0.258 E-score. For CATAAAGA the value was 0.0223 E-score; for ATATAAAC, 0.262 E-score. Consider CACAAAAC, for which the binding signal is 0.0504 E-score. For CATCTACC the value was 0.291 E-score; for CTAATCTC, 0.0718 E-score; for GTAGAAGA, 0.247 E-score. As for CTTAATAC, the binding signal turned out to be 0.18 E-score. The result for GTAAAGAA reads 0.0756 E-score; that for GAAATAAA, 0.221 E-score. In the case of CATGTACA, the binding signal was 0.317 E-score. For CTATTTTA the value was 0.325 E-score. In the case of GAAGTTGC, the binding signal was 0.0518 E-score. The result for GGTAGTCA reads 0.125 E-score; that for AAACTAGA, 0.355 E-score. The result for ATAGCTAG reads 0.273 E-score. The result for ACCAGTGC reads -0.175 E-score; that for ACTGTCAC, 0.011 E-score; that for AAATTAAA, 0.166 E-score.

On to TAACAGTA, for which the binding signal stood at 0.355 E-score. For GAAATATA, the binding signal is 0.283 E-score. For GGTATTCA the value was -0.0162 E-score; for ACGGTAGG, 0.137 E-score; for CTTTCTTC, -0.0764 E-score. In the case of GCTATCTA, the binding signal is 0.33 E-score. For TGAACTAA the value was 0.0469 E-score; for CTGAATTA, 0.134 E-score. With GCTGTAAA, the binding signal turned out to be 0.151 E-score. For AAATAGTT the value was 0.4 E-score; for ATCAGCAA, -0.0224 E-score. For ACAATCGG the value was 0.00195 E-score. Take ACCTAGAA: the binding signal was found to be 0.109 E-score. The result for ACTATTAT reads 0.386 E-score; that for CGTAGTAA, 0.198 E-score. For CGATAGAG the value was -0.134 E-score; for AAGCTAAG, -0.0658 E-score; for CGCGTCCA, -0.16 E-score. In the case of GCAGCTTA, the binding signal is -0.093 E-score. Take TAATATCA: the binding signal came to 0.338 E-score. Take AACATAAG: the binding signal came to 0.23 E-score.
